From PubChem BioAssay (NCI) come the findings set out here.

Some test systems named below: HCT-15 colon; HT29 colon; SNB-75 CNS; SNB-19 CNS; U251 CNS; PC-3 prostate; SK-MEL-5 melanoma; UACC-62 melanoma; LOX IMVI melanoma; SK-MEL-28 melanoma.
Common to all, as to assay: NCI-60 one-dose screen, 48 h (100 = growth as untreated, 0 = no growth, -100 = all killed)
What all share (conditions): 10 µM unless noted

Molecules are shown by their SMILES. About 83,000 compounds went through this panel and 20% of them were active in at least one assay; those are over-represented in the sample as a whole.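 For each line, cells grew in 96-well plates with the test compound present at a single concentration for 48 hours.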 A number with no mark means an inactive call. Calls of active or inactive are those of the source. Rule for the calls: active = growth percent below 10; inactive = the rest.

As for `Cn1ccnc1C(=O)/C=C/c1ccc(C(=O)Nc2c(F)c(F)c(F)c(F)c2F)cc1`, the growth with HCT-15 colon is -15.5% (active); with HT29 colon, 1.2% (active); in the assay on SNB-75 CNS, 7.64% (active); with SNB-19 CNS it was 5.66% (active); with U251 CNS, -48.9% (active); with PC-3 prostate, 7.27% (active). Moreover, the growth in the assay with SK-MEL-5 melanoma was 53.1%; in the assay on UACC-62 melanoma it was 29.3%; in the assay on LOX IMVI melanoma it was -83.5% (active); with SK-MEL-28 melanoma it was 82.5%.
As for `C#Cc1c(I)n(C2OC(CO[Si](C)(C)C(C)(C)C)C3OC(C)(C)OC32)c(=O)[nH]c1=O` (stereo not given), the growth with HCT-15 colon is -9.25% (active); in the assay with HT29 colon, 38.6%; in the assay with SNB-75 CNS, 86.8%; in the assay on SNB-19 CNS, 94.2%; with U251 CNS it was 3.76% (active); with PC-3 prostate, -61.1% (active). The growth is 96.6% with SK-MEL-5 melanoma, 82.1% in the assay on UACC-62 melanoma, -80.6% (active) in the assay with LOX IMVI melanoma and -56.7% (active) in the assay on SK-MEL-28 melanoma.
Regarding `CCCCCCCCCCCCCCCCCCOc1ccccc1CC(=O)OCC[N+]1(C)CCCCC1`, the growth is 86.3% in the assay on HCT-15 colon; 31.7% in the assay with HT29 colon; 46.3% in the assay on SNB-75 CNS; 50.6% with SNB-19 CNS; 36.9% in the assay on U251 CNS; 3.03% (active) with PC-3 prostate. Besides, the growth was -2.94% (active) in the assay with SK-MEL-5 melanoma, 33.8% in the assay with UACC-62 melanoma, 1.71% (active) in the assay on LOX IMVI melanoma and 62.5% with SK-MEL-28 melanoma.
For `C/C=C(/C)C(=O)O[C@@H]1CC(C)(C)CC2C34OC(=O)[C@@]21CC[C@@]3(C)[C@]1(C)CCC2C(C)(C)C(=O)CC[C@]2(C)C1C[C@@H]4O` (stereo not given in full), the growth is 38.4% with HCT-15 colon; 65.1% in the assay with HT29 colon; 64.1% in the assay with SNB-75 CNS; 78.6% in the assay on SNB-19 CNS; 46.9% in the assay on U251 CNS; 25.4% in the assay with PC-3 prostate. The growth in the assay on SK-MEL-5 melanoma is 27.8%; in the assay on UACC-62 melanoma, 55.3%; with LOX IMVI melanoma, 33.5%; with SK-MEL-28 melanoma it was 75.8%.
In the case of `Cc1nc2c(c(-c3ccccc3)n1)Cc1c(ccc3ccccc13)O2`, the growth in the assay on HCT-15 colon is 107%; in the assay with HT29 colon, 89.1%; with SNB-75 CNS, 92.2%; with SNB-19 CNS, 110%; with U251 CNS it was 102%; in the assay with PC-3 prostate, 87.5%. Also, the growth in the assay with SK-MEL-5 melanoma was 70.8%; in the assay with UACC-62 melanoma, 83.8%; in the assay with LOX IMVI melanoma, 91.5%; in the assay on SK-MEL-28 melanoma, 107%.
As to `CC1=C2[C@@H](CC1)[C@]1(C)O[C@@](C(C)C)(C[C@H]1OC(=O)CO)[C@H]2OC(=O)CCCc1ccccc1`, the growth is 65.7% in the assay with HCT-15 colon; 72.1% in the assay on HT29 colon; 90.8% in the assay with SNB-75 CNS; 92.5% in the assay on SNB-19 CNS; 74.5% in the assay on U251 CNS; 26.9% in the assay on PC-3 prostate. The growth is 66.8% with SK-MEL-5 melanoma, 40.2% in the assay with UACC-62 melanoma, 52.3% in the assay on LOX IMVI melanoma and 90.2% with SK-MEL-28 melanoma.
On to `COC12C=C/C(=C(/C(=O)OCc3ccccn3)C(=O)CCCCCCCCC3(OC)C=C/C(=C(/C(=O)OCc4ccccn4)C(=O)CCCCCCCC1)O3)O2`, for which the growth is -37.5% (active) with HCT-15 colon; 3.23% (active) with HT29 colon; 1.28% (active) in the assay on SNB-75 CNS; 12.5% in the assay with SNB-19 CNS; -25.6% (active) with U251 CNS; -37.4% (active) in the assay on PC-3 prostate. In addition, the growth with SK-MEL-5 melanoma is -83.3% (active); in the assay on UACC-62 melanoma it was -52.5% (active); with LOX IMVI melanoma it was -69.6% (active); with SK-MEL-28 melanoma, -11.1% (active).
With `O=C1C=CC2(O)OC(c3ccccc3)CC(=O)C2=C1O` (stereo not given), the growth with HCT-15 colon was 64.9%; in the assay on HT29 colon, 108%; in the assay with SNB-75 CNS, 92%; in the assay on SNB-19 CNS, 87.8%; in the assay with U251 CNS, 74.9%; with PC-3 prostate, 79.7%. Moreover, the growth with SK-MEL-5 melanoma is 89.8%; with UACC-62 melanoma, 80.7%; with LOX IMVI melanoma, 77%; in the assay on SK-MEL-28 melanoma, 95.7%.
Turning to `CCC(=C(c1ccc(OCCN(CC)CC)cc1)c1ccc(OCCN(CC)CC)cc1)c1ccc(Cl)cc1`, the growth with HCT-15 colon is -81% (active); in the assay with HT29 colon it was -68% (active); with SNB-75 CNS it was -73.6% (active); in the assay with SNB-19 CNS, -56.1% (active); in the assay on U251 CNS, -87.8% (active); in the assay with PC-3 prostate, -50.7% (active). The growth with SK-MEL-5 melanoma was -98.2% (active); in the assay on UACC-62 melanoma, -68.3% (active); with LOX IMVI melanoma it was -87% (active); with SK-MEL-28 melanoma, -86.9% (active).
With `CC(C)(C#N)c1cc(C(=O)Nc2cc(Nc3ncccc3-c3ncnc4nc[nH]c34)ccc2F)cc(C(F)(F)F)c1`, the growth in the assay with HCT-15 colon was 54%; in the assay with HT29 colon it was 20.7%; in the assay on SNB-75 CNS, 37%; in the assay with SNB-19 CNS it was 71.2%; in the assay with U251 CNS, 59.7%; in the assay on PC-3 prostate it was 63.9%. Further, the growth with SK-MEL-5 melanoma is 24.4%; in the assay on UACC-62 melanoma, 3.16% (active); in the assay with LOX IMVI melanoma it was -9.46% (active); with SK-MEL-28 melanoma, 10.4%.
As for `CC(C)C(=O)Nc1ncc(C(=O)NCCN(Cc2ccccc2)C(=O)c2ccc(S(=O)(=O)Nc3ccccc3)cc2)s1`, the growth was 96.6% with HCT-15 colon; 104% with HT29 colon; 78.3% with SNB-75 CNS; 97.1% with SNB-19 CNS; 97.4% with U251 CNS; 94.3% in the assay with PC-3 prostate. Also, the growth in the assay on SK-MEL-5 melanoma was 90.8%; with UACC-62 melanoma, 89.6%; in the assay with LOX IMVI melanoma it was 104%; in the assay with SK-MEL-28 melanoma it was 98.4%.
Regarding `CCCCCCCCOC(=O)c1c(C)[nH]c(/C=C2\N=C(c3ccc[nH]3)C=C2OC)c1C`, the growth in the assay with HCT-15 colon is 1.19% (active); in the assay with HT29 colon, -11.2% (active); with SNB-75 CNS, -20.8% (active); with SNB-19 CNS it was 25.4%; with U251 CNS, -8.43% (active); with PC-3 prostate it was 18%. The growth with SK-MEL-5 melanoma is -99.2% (active); with UACC-62 melanoma, -25.7% (active); with LOX IMVI melanoma, -44.9% (active); in the assay on SK-MEL-28 melanoma, -12.5% (active).
Turning to `COc1ccc(-c2cc(-c3ccc(Cl)cc3)c(C#N)c(=O)n2CCCCC(=O)NO)cc1`, the growth was 20.9% in the assay on HCT-15 colon; 83.9% in the assay with HT29 colon; 76.7% in the assay on SNB-75 CNS; 78% in the assay on SNB-19 CNS; 69.7% with U251 CNS; 70.6% in the assay on PC-3 prostate. For the same compound, the growth in the assay on SK-MEL-5 melanoma was 39.1%; with UACC-62 melanoma, 87.1%; in the assay on LOX IMVI melanoma, -14.3% (active); with SK-MEL-28 melanoma, 79.3%.
